From PubChem BioAssay (NCATS)
Results filed as inconclusive are left out. The source made the active and inactive calls. Unless noted, calls follow the shape of the dose curve; as a rule, active = well fitted curve in the direction sought with a large enough effect; inconclusive = small, poorly fitted or top-dose-only effect, or another doubt; inactive = no such curve, though single readings can be large; an effect the other way counts as inactive or inconclusive.

Tests used:
[1] = biological target: Lysosomal acid glucosylceramidase (Homo sapiens) (UniProt P04062); assay: Glucocerebrosidase-p2 (AID 348; in the data active = potency below about 10 µM; also: potency is read from the fitted curve at half-maximal effect); details: purified GBA, blue fluorogenic substrate, 40 min
Procedure, shortened: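 Normal human glucocerebrosidase (0.2 nM) with blue fluorogenic substrate (80 uM final) in citrate/phosphate pH 5.9 with 10mM sodium taurocholate, 0.01% tween-20; 40 min RT, NaOH/glycine stop; fluorescence Ex 365/Em 440; AC50 from a titration from 0.6 nM upwards.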

[2] = AP1 Signaling Pathway (AID 357; active = well fitted curve in either direction with a large enough effect, not every such curve was filed as active; also: % is scaled to controls: 0 for no effect and ±100 for the full control effect)
Procedure, shortened: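 ME-180 cells with beta-lactamase reporter under AP-1 response element, stimulated with EC50 EGF; compounds tested in titration series, 5 h at 37 °C. CCF4 substrate added 2.5 h at room temperature; 460/530 nm emission ratio gave %activity and AC50.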

[3] = biological target: Cytochrome P450 1A2 (Homo sapiens) (UniProt P05177); assay: p450-cyp1a2 (AID 410; calls by dose curve;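 also: -100% = full effect of reference inhibitor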)
Procedure, shortened: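 20nM CYP1A2, 100uM Luciferin-ME (=Km), 100mM KPO4; cpd 10 min RT; +NADPH regen, 60 min RT; stop/detect 20 min; luminescence. Normalized to furafylline 57 uM = full inhibition.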

[4] = NFAT Signaling Pathway (AID 444; active = well fitted curve in either direction with a large enough effect, not every such curve was filed as active;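 also: carbachol stimulus at about its EC50 of 1 µM final; % is scaled to controls: 0 for no effect and ±100 for the full control effect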); details: Jurkat NFAT-bla M1, carbachol, beta-lactamase ratio, 5 h; at 17.2 µM (top of the series) unless noted
Procedure, shortened: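 Read-out: CCF4 FRET ratio (460 nm/530 nm) after 1 h RT dye loading, used for %activity and AC50 from titration series. Cells: Jurkat NFAT-β-lactamase/M1 line, treated with compound plus 1 uM carbachol for 5 h, 37 °C.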

[5] = biological target: Glucocorticoid receptor (Homo sapiens) (UniProt P04150); assay: GR-GFP Redistribution (AID 450;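 active = compounds whose dose series gives a full or clear partial fitted curve of increased nuclear translocation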; also: potency is read from the fitted curve at half-maximal effect); details: U2OS GR-GFP nuclear translocation, laser cytometry, 2 h
[6] = biological target: Glucocorticoid receptor (Homo sapiens) (UniProt P04150); assay: GR-EFC Redistribution (AID 451; calls by dose curve; also: potency is read from the fitted curve at half-maximal effect); details: CHO-K1 GR-EFC translocation, beta-gal luminescence, 2 h
Procedure, shortened: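 Translocation of GR-ED fusion to nuclear EA restores b-gal, read by luminescence after 1 h room-temperature detection. Engineered CHO-K1 biosensor cells, 1,000/well, exposed 2 h at 37 C to titrations up to 46 uM final.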

[7] = biological target: Mitogen-activated protein kinase 10 (Mus musculus) (UniProt Q61831); assay: JNK3 AlphaScreen Assay (AID 530; active = well fitted curve in either direction with a large enough effect, not every such curve was filed as active;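 also: kinase came from lysate of stimulated human HepG2 cells; signal reports phosphorylation of biotinylated GST-cJun 1-79 at Ser73 with 10 µM ATP; % is scaled to controls: 0 for no effect and ±100 for the full control effect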)
Procedure, shortened: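 Kinase buffer: 20 mM Tris-HCl pH 7.6, 10 mM MgCl2, 1 mM DTT, 0.1 mM Na3VO4, 0.01% Tween-20; ATP 10 uM. Substrate biotin-GST-cJun(1-79), enzyme from activated HepG2 lysates. Detection by Ser73 phospho-antibody AlphaScreen.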

[8] = biological target: 3',5'-cyclic-AMP phosphodiesterase 4B (Homo sapiens) (UniProt Q07343); assay: qHTS Assay for Inhibitors of PDE-IV (AID 607; active = well fitted activation curve with a large enough effect in the main read-out, with a control signal flat, not every such curve was filed as active; also: % of control where 0% means no effect)
Procedure, shortened: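 Cell-based read-out of cAMP via a modified cyclic nucleotide-gated channel and membrane potential dye (535/590 nm) in HEK293 cells expressing PDE4 endogenously. Compounds tested up to 22.9 uM final; 100 uM RO 20-1724 reference.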

[9] = biological target: ATP-dependent 6-phosphofructokinase (Trypanosoma brucei brucei) (UniProt O15648); assay: qHTS Assay to Find Inhibitors of T. brucei phosphofructokinase: hit validation (AID 492961);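 also: luminescence reports ADP formed as PFK phosphorylates fructose-6-phosphate with ATP; % is scaled to controls: 0 for no effect and ±100 for the full control effect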
Procedure, shortened: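 In this biochemical qHTS validation, titrated compounds were tested against 1.25 nM PFK with 0.1 mM ATP and 0.5 mM F6P. Percent activity came from controls lacking or containing enzyme.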

[10] = biological target: Ubiquitin carboxyl-terminal hydrolase 1 (Homo sapiens) (UniProt O94782); assay: Inhibitors of USP1/UAF1: Pilot qHTS (AID 504865);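 also: rhodamine fluorescence freed from ubiquitin-rhodamine substrate followed over time; top concentration of the series differs between compounds; % is scaled to controls: 0 for no effect and ±100 for the full control effect; nearly all actives have a fitted effect of over 35% in size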
Procedure, shortened: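 Enzyme-free wells gave the negative control, while test wells held 1nM USP1/UAF1 preincubated with compound for 15 min at room temperature. Ub-Rho at 150nM final started the reaction, and fluorescence at 480/540 nm was recorded kinetically.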

[11] = biological target: Luciferin 4-monooxygenase (Photinus pyralis) (UniProt P08659); assay: Biochemical firefly luciferase enzyme assay for NPC (AID 624030);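 also: purified P. pyralis luciferase at 10 nM with luciferin and ATP substrate; 0% = DMSO and -100% = full luciferase inhibition by PTC124 control; nearly all actives have a fitted effect of over 70% in size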
Procedure, shortened: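 Direct inhibition of firefly luciferase enzyme (10 nM final, 50 mM Tris Acetate) assessed by luminescence within 5 minutes. Percent activity scaled between DMSO and PTC124 positive control, with concentration-effect curves classified by fit quality and response.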

[12] = S16 Schwann cell viability assay (CellTiter-Glo assay) (AID 624031);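 also: cellular ATP luminescence as a viability measure; plate controls were DMSO-treated cells for no effect and cell-free wells for full effect; nearly all actives have a fitted effect of over 70% in size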
Procedure, shortened: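 Luminescent ATP read-out (CellTiter-Glo) after 24 h compound exposure of native S16 rat Schwann cells at 37 °C. Signals were normalized between cell-free wells and DMSO-treated cells, set as 0% activity.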

[13] = S16 Schwann cell PMP22 intronic element firefly luciferase assay (AID 624032);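 also: plate controls were DMSO for no effect and PTC124 positive control mean for full effect; nearly all actives have a fitted effect of over 30% in size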
Procedure, shortened: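 Luciferase reporter of PMP22 intronic-element expression in stably transfected S16 rat Schwann cells, read by ONE-Glo luminescence after 24 h compound exposure at 37 C. Activity scaled between DMSO (0%) and positive-control PTC124; concentration-effect curves quality-classified.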

[14] = qHTS profiling for inhibitors of Plasmodium falciparum proliferation (AID 504749);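 also: 0% = DMSO vehicle and full inhibition = artemisinin control; nearly all actives have a fitted effect of over 60% in size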; details: P. falciparum in erythrocytes, SYBR Green DNA, 72 h, at 28.7 µM (top of the series)
Procedure, shortened: (§1)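 In a 72 h erythrocytic culture (37 C, humidified, 5% CO2) at 2.5% hematocrit and 0.3% starting parasitemia, compounds were tested; SYBR Green I in detergent lysis buffer stained parasite DNA overnight.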

[15] = test system: 3D7; assay: as above; details: P. falciparum in erythrocytes, SYBR Green DNA, 72 h; series mostly up to 12.8 µM
Procedure, shortened: as §1

[16] = test system: 7G8; assay: as above; details: P. falciparum in erythrocytes, SYBR Green DNA, 72 h; series mostly up to 12.8 µM
Procedure, shortened: as §1

[17] = test system: AA1029; assay: as above; details: P. falciparum in erythrocytes, SYBR Green DNA, 72 h; series mostly up to 12.8 µM
Procedure, shortened: as §1

[18] = test system: AS120; assay: as above; details: P. falciparum in erythrocytes, SYBR Green DNA, 72 h; series mostly up to 12.8 µM
Procedure, shortened: as §1

[19] = test system: ATS189; assay: as above; details: P. falciparum in erythrocytes, SYBR Green DNA, 72 h; series mostly up to 12.8 µM
Procedure, shortened: as §1

[20] = test system: ATS95; assay: as above; details: P. falciparum in erythrocytes, SYBR Green DNA, 72 h; series mostly up to 12.8 µM
Procedure, shortened: as §1

[21] = test system: C2A; assay: as above; details: P. falciparum in erythrocytes, SYBR Green DNA, 72 h; series mostly up to 12.8 µM
Procedure, shortened: as §1

[22] = test system: CP185; assay: as above; details: P. falciparum in erythrocytes, SYBR Green DNA, 72 h; series mostly up to 12.8 µM
Procedure, shortened: as §1

[23] = test system: CP191; assay: as above; details: P. falciparum in erythrocytes, SYBR Green DNA, 72 h; series mostly up to 12.8 µM
Procedure, shortened: as §1

[24] = test system: CP192; assay: as above; details: P. falciparum in erythrocytes, SYBR Green DNA, 72 h; series mostly up to 12.8 µM
Procedure, shortened: as §1

[25] = test system: CP194; assay: as above; details: P. falciparum in erythrocytes, SYBR Green DNA, 72 h; series mostly up to 12.8 µM
Procedure, shortened: as §1

[26] = test system: CP201; assay: as above; details: P. falciparum in erythrocytes, SYBR Green DNA, 72 h; series mostly up to 12.8 µM
Procedure, shortened: as §1

[27] = test system: CP203; assay: as above; details: P. falciparum in erythrocytes, SYBR Green DNA, 72 h; series mostly up to 12.8 µM
Procedure, shortened: as §1

[28] = test system: CP211; assay: as above; details: P. falciparum in erythrocytes, SYBR Green DNA, 72 h; series mostly up to 12.8 µM
Procedure, shortened: as §1

[29] = test system: CP215; assay: as above; details: P. falciparum in erythrocytes, SYBR Green DNA, 72 h; series mostly up to 12.8 µM
Procedure, shortened: as §1

[30] = test system: CP217; assay: as above; details: P. falciparum in erythrocytes, SYBR Green DNA, 72 h; series mostly up to 12.8 µM
Procedure, shortened: as §1

[31] = test system: CP237; assay: as above; details: P. falciparum in erythrocytes, SYBR Green DNA, 72 h; series mostly up to 12.8 µM
Procedure, shortened: as §1

[32] = test system: CP238; assay: as above; details: P. falciparum in erythrocytes, SYBR Green DNA, 72 h; series mostly up to 12.8 µM
Procedure, shortened: as §1

[33] = test system: CP247; assay: as above; details: P. falciparum in erythrocytes, SYBR Green DNA, 72 h; series mostly up to 12.8 µM
Procedure, shortened: as §1

[34] = test system: CP250; assay: as above; details: P. falciparum in erythrocytes, SYBR Green DNA, 72 h; series mostly up to 12.8 µM
Procedure, shortened: as §1

[35] = test system: CP252; assay: as above; details: P. falciparum in erythrocytes, SYBR Green DNA, 72 h; series mostly up to 12.8 µM
Procedure, shortened: as §1

[36] = test system: CP256; assay: as above; details: P. falciparum in erythrocytes, SYBR Green DNA, 72 h; series mostly up to 12.8 µM
Procedure, shortened: as §1

Sequence of Glucocorticoid receptor (Homo sapiens) (P04150 whole entry, looked up, the tested form may be a part): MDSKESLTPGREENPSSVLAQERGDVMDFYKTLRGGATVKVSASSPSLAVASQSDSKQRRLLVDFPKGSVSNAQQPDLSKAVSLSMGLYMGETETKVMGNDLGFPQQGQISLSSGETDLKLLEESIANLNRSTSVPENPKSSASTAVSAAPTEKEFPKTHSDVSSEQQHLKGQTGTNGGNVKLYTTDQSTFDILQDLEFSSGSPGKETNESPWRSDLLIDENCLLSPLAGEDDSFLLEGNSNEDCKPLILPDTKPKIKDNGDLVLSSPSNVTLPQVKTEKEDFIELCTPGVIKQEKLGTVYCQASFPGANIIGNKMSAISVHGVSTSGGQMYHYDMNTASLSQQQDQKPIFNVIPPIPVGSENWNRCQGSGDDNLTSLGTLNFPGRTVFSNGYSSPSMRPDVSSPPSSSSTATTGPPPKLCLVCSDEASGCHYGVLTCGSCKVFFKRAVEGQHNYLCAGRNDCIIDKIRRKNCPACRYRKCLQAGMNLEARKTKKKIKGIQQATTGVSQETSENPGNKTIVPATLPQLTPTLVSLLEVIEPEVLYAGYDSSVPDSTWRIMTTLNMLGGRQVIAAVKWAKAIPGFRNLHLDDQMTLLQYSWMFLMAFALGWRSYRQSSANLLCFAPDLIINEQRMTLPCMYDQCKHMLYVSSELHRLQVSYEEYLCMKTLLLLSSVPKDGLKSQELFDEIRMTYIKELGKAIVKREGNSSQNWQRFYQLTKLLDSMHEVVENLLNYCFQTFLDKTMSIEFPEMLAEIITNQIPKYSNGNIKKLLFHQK
Sequence of Lysosomal acid glucosylceramidase (Homo sapiens) (P04062 whole entry, looked up): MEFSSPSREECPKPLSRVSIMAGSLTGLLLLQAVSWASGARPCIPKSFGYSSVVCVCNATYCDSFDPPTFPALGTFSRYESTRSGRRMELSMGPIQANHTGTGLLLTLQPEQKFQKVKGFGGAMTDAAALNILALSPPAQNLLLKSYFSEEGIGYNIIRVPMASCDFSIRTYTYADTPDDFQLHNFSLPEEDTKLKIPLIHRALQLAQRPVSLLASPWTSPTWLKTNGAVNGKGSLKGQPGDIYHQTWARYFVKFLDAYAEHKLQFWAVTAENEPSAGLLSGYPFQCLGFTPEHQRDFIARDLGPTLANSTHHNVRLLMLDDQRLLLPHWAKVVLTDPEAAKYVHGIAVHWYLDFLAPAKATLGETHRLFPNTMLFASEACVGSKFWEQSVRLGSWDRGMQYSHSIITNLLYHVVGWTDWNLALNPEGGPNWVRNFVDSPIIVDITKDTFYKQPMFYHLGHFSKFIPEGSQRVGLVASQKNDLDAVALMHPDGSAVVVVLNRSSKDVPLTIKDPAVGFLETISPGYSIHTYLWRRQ
Sequence of 3',5'-cyclic-AMP phosphodiesterase 4B (Homo sapiens) (Q07343 whole entry, looked up): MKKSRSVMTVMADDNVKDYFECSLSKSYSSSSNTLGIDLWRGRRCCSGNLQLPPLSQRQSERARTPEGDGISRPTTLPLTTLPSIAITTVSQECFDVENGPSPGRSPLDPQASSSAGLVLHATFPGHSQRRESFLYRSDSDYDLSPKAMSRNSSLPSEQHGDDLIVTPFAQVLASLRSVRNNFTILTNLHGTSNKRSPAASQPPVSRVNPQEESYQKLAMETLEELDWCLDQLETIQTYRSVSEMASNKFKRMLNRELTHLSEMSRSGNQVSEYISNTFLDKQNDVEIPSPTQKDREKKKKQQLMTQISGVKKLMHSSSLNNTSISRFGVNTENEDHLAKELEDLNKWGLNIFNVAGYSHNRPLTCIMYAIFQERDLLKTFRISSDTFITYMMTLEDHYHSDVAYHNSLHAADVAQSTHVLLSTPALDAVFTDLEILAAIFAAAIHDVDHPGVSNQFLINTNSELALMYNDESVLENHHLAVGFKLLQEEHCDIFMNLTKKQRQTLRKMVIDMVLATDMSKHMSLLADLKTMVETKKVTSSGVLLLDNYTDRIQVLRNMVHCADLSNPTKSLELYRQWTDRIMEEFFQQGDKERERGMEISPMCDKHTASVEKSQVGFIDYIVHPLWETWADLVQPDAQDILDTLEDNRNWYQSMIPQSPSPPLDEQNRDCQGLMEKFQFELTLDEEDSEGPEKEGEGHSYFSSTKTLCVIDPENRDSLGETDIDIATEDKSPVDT
Sequence of Luciferin 4-monooxygenase (Photinus pyralis) (P08659 whole entry, looked up): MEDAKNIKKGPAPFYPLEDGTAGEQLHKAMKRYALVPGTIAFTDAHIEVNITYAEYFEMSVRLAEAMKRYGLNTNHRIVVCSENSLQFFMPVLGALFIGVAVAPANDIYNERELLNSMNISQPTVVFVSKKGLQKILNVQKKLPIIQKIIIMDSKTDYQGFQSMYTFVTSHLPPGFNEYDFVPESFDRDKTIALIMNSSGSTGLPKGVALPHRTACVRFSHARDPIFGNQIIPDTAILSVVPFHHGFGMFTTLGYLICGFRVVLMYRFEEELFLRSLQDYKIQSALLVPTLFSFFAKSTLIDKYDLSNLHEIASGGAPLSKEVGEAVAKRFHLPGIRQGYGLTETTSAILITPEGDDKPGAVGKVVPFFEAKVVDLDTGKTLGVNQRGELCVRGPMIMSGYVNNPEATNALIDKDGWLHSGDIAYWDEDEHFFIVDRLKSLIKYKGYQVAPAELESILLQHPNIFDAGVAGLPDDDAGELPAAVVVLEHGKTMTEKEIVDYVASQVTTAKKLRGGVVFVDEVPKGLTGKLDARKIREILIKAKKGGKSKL
Sequence of ATP-dependent 6-phosphofructokinase (Trypanosoma brucei brucei) (O15648 whole entry, looked up): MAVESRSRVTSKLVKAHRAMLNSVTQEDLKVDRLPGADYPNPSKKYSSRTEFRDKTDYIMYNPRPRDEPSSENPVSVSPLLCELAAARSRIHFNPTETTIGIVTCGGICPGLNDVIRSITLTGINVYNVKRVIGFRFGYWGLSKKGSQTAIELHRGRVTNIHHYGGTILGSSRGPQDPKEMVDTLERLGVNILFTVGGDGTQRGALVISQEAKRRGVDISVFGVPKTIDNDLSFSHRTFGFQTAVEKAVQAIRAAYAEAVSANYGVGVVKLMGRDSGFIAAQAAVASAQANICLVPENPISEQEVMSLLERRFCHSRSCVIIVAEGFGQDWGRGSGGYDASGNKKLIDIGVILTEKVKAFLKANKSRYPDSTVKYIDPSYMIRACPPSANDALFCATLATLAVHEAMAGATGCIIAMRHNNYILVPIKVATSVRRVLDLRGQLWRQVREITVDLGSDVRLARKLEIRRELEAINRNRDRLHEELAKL
Sequence of Ubiquitin carboxyl-terminal hydrolase 1 (Homo sapiens) (O94782 whole entry, looked up): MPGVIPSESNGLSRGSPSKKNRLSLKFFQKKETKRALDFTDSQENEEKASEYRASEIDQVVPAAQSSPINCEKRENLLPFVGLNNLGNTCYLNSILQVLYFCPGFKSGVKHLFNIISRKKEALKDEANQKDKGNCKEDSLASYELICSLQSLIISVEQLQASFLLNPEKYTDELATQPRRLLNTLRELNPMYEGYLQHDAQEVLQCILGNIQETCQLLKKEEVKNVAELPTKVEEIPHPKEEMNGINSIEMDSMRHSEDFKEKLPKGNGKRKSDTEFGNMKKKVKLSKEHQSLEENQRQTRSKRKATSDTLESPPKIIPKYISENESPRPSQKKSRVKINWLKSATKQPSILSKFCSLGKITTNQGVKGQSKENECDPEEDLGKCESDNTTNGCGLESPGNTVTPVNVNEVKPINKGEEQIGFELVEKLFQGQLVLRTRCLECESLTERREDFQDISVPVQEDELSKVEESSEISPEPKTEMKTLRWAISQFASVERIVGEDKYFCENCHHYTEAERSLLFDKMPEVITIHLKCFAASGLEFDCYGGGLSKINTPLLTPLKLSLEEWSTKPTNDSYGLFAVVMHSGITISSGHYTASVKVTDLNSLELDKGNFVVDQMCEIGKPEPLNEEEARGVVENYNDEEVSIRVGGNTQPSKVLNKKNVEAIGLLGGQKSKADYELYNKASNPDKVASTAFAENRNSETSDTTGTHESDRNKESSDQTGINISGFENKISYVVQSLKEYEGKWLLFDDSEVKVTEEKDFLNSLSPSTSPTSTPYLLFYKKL
Sequence of Cytochrome P450 1A2 (Homo sapiens) (P05177 whole entry, looked up): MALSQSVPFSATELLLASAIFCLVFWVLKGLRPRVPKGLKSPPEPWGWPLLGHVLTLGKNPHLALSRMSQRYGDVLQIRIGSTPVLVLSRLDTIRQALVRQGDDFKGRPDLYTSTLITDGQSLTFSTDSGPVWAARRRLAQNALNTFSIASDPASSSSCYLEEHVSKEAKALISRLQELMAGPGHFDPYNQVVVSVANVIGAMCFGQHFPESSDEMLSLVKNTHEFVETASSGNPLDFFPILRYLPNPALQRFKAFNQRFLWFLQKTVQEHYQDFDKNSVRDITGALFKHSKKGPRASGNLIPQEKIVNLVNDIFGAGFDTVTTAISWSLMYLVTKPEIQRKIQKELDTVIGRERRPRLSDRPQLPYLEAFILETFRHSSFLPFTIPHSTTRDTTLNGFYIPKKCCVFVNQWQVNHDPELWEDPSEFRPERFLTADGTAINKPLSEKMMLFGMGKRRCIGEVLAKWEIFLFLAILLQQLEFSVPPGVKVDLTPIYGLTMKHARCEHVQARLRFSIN

O=C(O)[C@@H]1CCCN1
inactive: Potency [1] > 11.4 µM | outcome [2] | Potency [3] | activity change, negative = inhibition [4] -2.98% [at 7.69 µM] | Potency [5] > 46 µM | Potency [6] > 9.22 µM | Potency [7] | outcome [8] | outcome [9] | Potency [10] | Potency [11] | outcome [12] | Potency [13] | activity, negative = inhibition ([14]; parasite line A) 3.04% | activity, negative = inhibition ([14]; parasite line B) -1.27% | Potency [15] | Potency [16] | Potency [17] | Potency [18] | Potency [19] | Potency [20] | Potency [21] | Potency [22] | Potency [23] | Potency [24] | Potency [25] | Potency [26] | Potency [27] | Potency [28] | Potency [29] | Potency [30] | Potency [31] | Potency [32] | Potency [33] | Potency [34] | Potency [35] | Potency [36]
